PubChem BioAssay AID1159580 (chemical genetic matrix, 2015)
About 2,000 (36%) of roughly 5,500 compounds were called active. Inconclusive results (about 18%) are left out. Rule as the data show it: active = normalized growth mostly below about 0.91 (no sharp cut-off); inconclusive = no clear call, values can overlap the other calls; inactive = mostly above about 0.92. The list shows a part of the results.

Assay: chemical genetic growth profiling, strain panel (AID 1159580);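 also: tested at 20 µM; growth read once vehicle control cultures reached saturation at 30 °C; 1 = growth at the plate median or of vehicle wells; lower values mean less growth of the strain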
Conditions: growth OD

Measured: normalized growth

CN1CCN(C(c2ccccc2)c2ccccc2)CC1
inactive: S. cerevisiae deletion strains, locus YJR075W, strain HOC1, stronger effect = lower value 1 | S. cerevisiae deletion strains, locus YKL009W, strain mrt4, stronger effect = lower value 0.963 | S. cerevisiae deletion strains, locus YKL068W, stronger effect = lower value 0.977 | S. cerevisiae deletion strains, locus YKL085W, strain MDH1 (second series), stronger effect = lower value 0.973 | S. cerevisiae deletion strains, locus YKL085W, strain MDH1, stronger effect = lower value 0.973 | S. cerevisiae deletion strains, locus YKL160W, strain elf1, stronger effect = lower value 0.965 | S. cerevisiae deletion strains, locus YKL190W, strain CNB1, stronger effect = lower value 0.974 | S. cerevisiae deletion strains, locus YKR001C, strain vps1, stronger effect = lower value 0.974 | S. cerevisiae deletion strains, locus YKR026C, strain gcn3, stronger effect = lower value 0.992 | S. cerevisiae deletion strains, locus YKR091W, strain srl3, stronger effect = lower value 0.98 | S. cerevisiae deletion strains, locus YLL001W, strain dnm1, stronger effect = lower value 0.996 | S. cerevisiae deletion strains, locus YLL026W, stronger effect = lower value 0.999 | S. cerevisiae deletion strains, locus YLL041C, strain sdh2, stronger effect = lower value 0.971 | S. cerevisiae deletion strains, locus YLR027C, strain aat2, stronger effect = lower value 0.985 | S. cerevisiae deletion strains, locus YLR039C, strain RIC1, stronger effect = lower value 1 | S. cerevisiae deletion strains, locus YLR058C, strain SHM2, stronger effect = lower value 0.999 | S. cerevisiae deletion strains, locus YLR102C, strain apc9, stronger effect = lower value 0.967 | S. cerevisiae deletion strains, locus YLR113W, strain HOG1, stronger effect = lower value 0.994 | S. cerevisiae deletion strains, locus YLR221C, strain rsa3, stronger effect = lower value 1.02 | S. cerevisiae deletion strains, locus YLR258W, strain gsy2, stronger effect = lower value 0.978 | S. cerevisiae deletion strains, locus YLR262C, strain YPT6 (second series), stronger effect = lower value 1 | S. cerevisiae deletion strains, locus YLR262C, strain YPT6, stronger effect = lower value 1.03 | S. cerevisiae deletion strains, locus YLR268W, strain sec22, stronger effect = lower value 0.965 | S. cerevisiae deletion strains, locus YLR320W, strain mms22, stronger effect = lower value 0.992 | S. cerevisiae deletion strains, locus YLR330W, strain CHS5, stronger effect = lower value 0.989 | S. cerevisiae deletion strains, locus YLR342W, strain FKS1 (second series), stronger effect = lower value 1.03 | S. cerevisiae deletion strains, locus YLR342W, strain FKS1, stronger effect = lower value 0.991 | S. cerevisiae deletion strains, locus YLR357W, strain rsc2, stronger effect = lower value 0.948 | S. cerevisiae deletion strains, locus YLR370C, strain arc18, stronger effect = lower value 0.989 | S. cerevisiae deletion strains, locus YLR371W, strain rom2, stronger effect = lower value 0.974 | S. cerevisiae deletion strains, locus YLR384C, strain iki3, stronger effect = lower value 0.965 | S. cerevisiae deletion strains, locus YLR418C, strain cdc73, stronger effect = lower value 0.934 | S. cerevisiae deletion strains, locus YML016C, strain PPZ1, stronger effect = lower value 1 | S. cerevisiae deletion strains, locus YML032C, strain rad52, stronger effect = lower value 0.959 | S. cerevisiae deletion strains, locus YML120C, strain ndi1, stronger effect = lower value 0.99 | S. cerevisiae deletion strains, locus YML124C, strain tub3, stronger effect = lower value 0.968 | S. cerevisiae deletion strains, locus YMR058W, strain fet3, stronger effect = lower value 1.01 | S. cerevisiae deletion strains, locus YMR078C, strain ctf18, stronger effect = lower value 0.973 | S. cerevisiae deletion strains, locus YMR125W, strain sto1, stronger effect = lower value 0.95 | S. cerevisiae deletion strains, locus YMR129W, stronger effect = lower value 0.996 | S. cerevisiae deletion strains, locus YMR205C, strain PFK2, stronger effect = lower value 0.963 | S. cerevisiae deletion strains, locus YMR223W, strain ubp8, stronger effect = lower value 0.991 | S. cerevisiae deletion strains, locus YMR231W, strain pep5, stronger effect = lower value 0.994 | S. cerevisiae deletion strains, locus YMR263W, strain SAP30, stronger effect = lower value 0.997 | S. cerevisiae deletion strains, locus YMR307W, strain GAS1, stronger effect = lower value 1.02 | S. cerevisiae deletion strains, locus YNL067W, strain RPL9B, stronger effect = lower value 0.996 | S. cerevisiae deletion strains, locus YNL071W, strain lat1, stronger effect = lower value 0.984 | S. cerevisiae deletion strains, locus YNL128W, strain TEP1, stronger effect = lower value 0.991 | S. cerevisiae deletion strains, locus YNL153C, strain GIM3, stronger effect = lower value 1 | S. cerevisiae deletion strains, locus YNL183C, strain NPR1, stronger effect = lower value 0.937 | S. cerevisiae deletion strains, locus YNL209W, strain ssb2, stronger effect = lower value 0.978 | S. cerevisiae deletion strains, locus YNL233W, strain BNI4, stronger effect = lower value 1 | S. cerevisiae deletion strains, locus YNL248C, strain rpa49, stronger effect = lower value 0.932 | S. cerevisiae deletion strains, locus YNL250W, strain rad50, stronger effect = lower value 0.987 | S. cerevisiae deletion strains, locus YNL271C, strain bni1, stronger effect = lower value 0.974 | S. cerevisiae deletion strains, locus YNL298W, strain CLA4, stronger effect = lower value 0.975 | S. cerevisiae deletion strains, locus YNL307C, strain MCK1, stronger effect = lower value 0.962 | S. cerevisiae deletion strains, locus YNL322C, strain KRE1 (second series), stronger effect = lower value 0.978 | S. cerevisiae deletion strains, locus YNL322C, strain KRE1, stronger effect = lower value 0.991 | S. cerevisiae deletion strains, locus YNR049C, strain mso1, stronger effect = lower value 0.99 | S. cerevisiae deletion strains, locus YNR052C, strain pop2, stronger effect = lower value 0.953 | S. cerevisiae deletion strains, locus YOL006C, strain TOP1, stronger effect = lower value 0.929 | S. cerevisiae deletion strains, locus YOL012C, strain htz1 1.39 | S. cerevisiae deletion strains, locus YOL147C, strain pex11, stronger effect = lower value 0.978 | S. cerevisiae deletion strains, locus YOR001W, strain rrp6, stronger effect = lower value 0.993 | S. cerevisiae deletion strains, locus YOR061W, strain CKA2, stronger effect = lower value 1 | S. cerevisiae deletion strains, locus YOR069W, strain VPS5, stronger effect = lower value 0.998 | S. cerevisiae deletion strains, locus YOR070C, strain gyp1, stronger effect = lower value 0.979 | S. cerevisiae deletion strains, locus YOR080W, strain dia2, stronger effect = lower value 0.986 | S. cerevisiae deletion strains, locus YOR083W, strain WHI5, stronger effect = lower value 0.948 | S. cerevisiae deletion strains, locus YOR106W, strain vam3, stronger effect = lower value 0.995 | S. cerevisiae deletion strains, locus YOR136W, strain idh2, stronger effect = lower value 0.971 | S. cerevisiae deletion strains, locus YOR144C, strain elg1, stronger effect = lower value 0.96 | S. cerevisiae deletion strains, locus YOR184W, strain ser1, stronger effect = lower value 0.994 | S. cerevisiae deletion strains, locus YOR231W, strain MKK1, stronger effect = lower value 0.987 | S. cerevisiae deletion strains, locus YOR265W, strain rbl2, stronger effect = lower value 0.98 | S. cerevisiae deletion strains, locus YOR270C, strain vph1, stronger effect = lower value 0.914 | S. cerevisiae deletion strains, locus YOR290C, strain snf2, stronger effect = lower value 0.974 | S. cerevisiae deletion strains, locus YOR316C, strain cot1, stronger effect = lower value 0.958 | S. cerevisiae deletion strains, locus YPL051W, strain arl3, stronger effect = lower value 0.979 | S. cerevisiae deletion strains, locus YPL055C, strain LGE1, stronger effect = lower value 0.975 | S. cerevisiae deletion strains, locus YPL078C, strain atp4, stronger effect = lower value 0.974 | S. cerevisiae deletion strains, locus YPL106C, strain sse1, stronger effect = lower value 0.949 | S. cerevisiae deletion strains, locus YPL240C, strain hsp82, stronger effect = lower value 1.01 | S. cerevisiae deletion strains, locus YPL241C, strain CIN2, stronger effect = lower value 0.994 | S. cerevisiae deletion strains, locus YPL256C, strain CLN2, stronger effect = lower value 0.995 | S. cerevisiae deletion strains, locus YPR119W, strain clb2, stronger effect = lower value 0.977 | S. cerevisiae deletion strains, locus YPR141C, strain kar3, stronger effect = lower value 0.954 | S. cerevisiae deletion strains, locus YPR163C, strain tif3, stronger effect = lower value 0.971 | S. cerevisiae deletion strains, locus YPR167C, strain met16, stronger effect = lower value 0.958 | S. cerevisiae deletion strains, strain wtn01, stronger effect = lower value 0.979 | S. cerevisiae strains, strain wild type, stronger effect = lower value 1.01
